Calpain2 inh = calpain II (pig) inhibition | AID 1236 | purified calpain II, fluorogenic peptide substrate, 30 min | inhibition, % at 16 µM | actives 0.37% (n = 220,000);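 active = inhibition above about 50%, limit read from the data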
S1P4 antagonist = blocks the human S1P4 receptor | inhibition, % at 4.98 µM | O95977 | S1P4-expressing cells, antagonist mode, reporter read-out | actives 0.26% (n = 220,000); in the data active = inhibition above about 29%;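 also: 0% = wells stimulated with agonist and 100% = vehicle wells without agonist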
Target sequence (O95977 whole entry, looked up): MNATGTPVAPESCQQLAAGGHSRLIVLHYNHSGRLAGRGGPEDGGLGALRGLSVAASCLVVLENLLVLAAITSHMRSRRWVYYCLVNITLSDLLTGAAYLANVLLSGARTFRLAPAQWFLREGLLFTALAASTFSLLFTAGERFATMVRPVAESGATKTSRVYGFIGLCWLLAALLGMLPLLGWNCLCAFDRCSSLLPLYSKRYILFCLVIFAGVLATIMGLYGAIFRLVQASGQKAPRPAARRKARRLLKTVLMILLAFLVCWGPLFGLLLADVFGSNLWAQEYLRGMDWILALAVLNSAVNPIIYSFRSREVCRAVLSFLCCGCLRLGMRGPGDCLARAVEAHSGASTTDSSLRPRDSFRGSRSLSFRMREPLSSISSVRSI
S1P4 agonist = human S1P4 receptor agonism. activation, % at 4.98 µM. O95977. actives 0.35% (n = 220,000). S1P4-expressing cell line, agonist reporter assay; in the data active = activation above about 11%;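 also: 0% = DMSO vehicle and 100% = reference agonist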
S1P3 antagonist = blocks the human S1P3 receptor | CHO S1P3 NFAT-BLA reporter, FRET fluorescence, antagonist mode | actives 0.27% (n = 170,000) | AID 485 | inhibition, % at 4.98 µM | Q99500;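 active = inhibition above the plate cutoff, the mean inhibition of test wells on that plate plus 3 SD, cut at about 28% in these data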;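 also: cells challenged with S1P at its EC80 of 0.8 µM; blue over green emission ratio from cleaved BLA substrate after 4 h stimulation; 0% = S1P-stimulated wells and 100% = unstimulated DMSO-only wells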
PERK inhibitor = blocks human PERK kinase. inhibition, % at 5.6 µM. actives 0.17% (n = 220,000). AID 1416. Q9NZJ5. CHO PERK-DD fusion, SEAP luminescence translation reporter;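 active = inhibition above the mean inhibition of all tested compounds plus 3 SD, set separately per screening campaign, cut at about 2.9% in these data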;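 also: PERK kinase domain activated by AP20187 dimerizer at 100 nM; 0% = DMSO with dimerizer and 100% = rapamycin at 8.4 µM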
Active calls of the source: *. Only some compounds are listed: those with a hit (about 1.3% of all), similar ones and a draw of the others.

What do the screens show for `Cc1cc(C)c(C(N)=O)c(Nc2cccc(Cl)c2C)n1`?
Calpain2 inh: 9; S1P4 antagonist: -21; S1P4 agonist: -3; S1P3 antagonist: 55*; PERK inhibitor: 1

How did CCOC(=O)c1c(C)[nH]c(C)c1C(=O)CSc1nnc(-c2cc(OC)c(OC)c(OC)c2)o1 do in these assays?
Calpain2 inh: -13; S1P4 antagonist: -6; S1P4 agonist: 0; S1P3 antagonist: -19; PERK inhibitor: 3.2*

Results for CC1=CC2=NC(=O)/C(=C\c3cccn3CCOc3cc(C)cc(C)c3)C(=N)N2O1 ?
Calpain2 inh: 88*; S1P4 antagonist: -11; S1P4 agonist: 0; S1P3 antagonist: 1; PERK inhibitor: -1

What do the screens show for `O=C1c2ccc(Br)cc2C(=O)N1c1ccc(Cc2ccncc2)cc1`?
Calpain2 inh: 88*; S1P4 antagonist: -2; S1P4 agonist: 2; S1P3 antagonist: -4; PERK inhibitor: 0

How did CC(=O)Nc1ccc(S(=O)(=O)N2CCN(C)CC2)cc1 do in these assays?
Calpain2 inh: -7; S1P4 antagonist: -4; S1P4 agonist: -2; PERK inhibitor: 3.1*

Results for Cc1ccc(S(=O)(=O)NCCCN(C)C)cc1 ?
Calpain2 inh: -2; S1P4 antagonist: -3; S1P4 agonist: 2; S1P3 antagonist: -10; PERK inhibitor: 3.2*

What do the screens show for `COc1cc(CNc2ccc(O)cc2)cc(Br)c1OCc1ccccc1`?
Calpain2 inh: 64*; S1P4 antagonist: -15; S1P4 agonist: 1; S1P3 antagonist: 12; PERK inhibitor: 2

How did CC(=O)NCc1c(Cl)cccc1-n1cccc1 do in these assays?
Calpain2 inh: 24; S1P4 antagonist: -16; S1P4 agonist: -1; PERK inhibitor: 3.3*

Results for Cc1cccc(NC(=O)CSc2nc(C)c(Cc3ccccc3)c(=O)[nH]2)c1C ?
Calpain2 inh: -25; S1P4 antagonist: -24; S1P4 agonist: -1; S1P3 antagonist: 0; PERK inhibitor: 0

What do the screens show for `CC(=O)/C(=C/Nc1ccc(Oc2ccccc2)cc1)c1ccccc1`?
Calpain2 inh: 23; S1P4 antagonist: -14; S1P4 agonist: -4; PERK inhibitor: 0

How did COc1cc(N/C=C(\C(C)=O)c2ccccc2)cc(OC)c1 do in these assays?
Calpain2 inh: 65*; S1P4 antagonist: 2; S1P4 agonist: -2; PERK inhibitor: 0

What do the screens show for `CCCC(=O)Nc1ccc(Cl)c(NC(=S)NC(=O)c2cc3ccccc3o2)c1`?
Calpain2 inh: 52*; S1P4 antagonist: -5; S1P4 agonist: 0; S1P3 antagonist: 6; PERK inhibitor: 0

Results for CCN1C(=O)/C(=C\c2cn(-c3ccccc3)nc2-c2cccnc2)SC1=S ?
Calpain2 inh: 51*; S1P4 antagonist: 6; S1P4 agonist: 1; S1P3 antagonist: -20; PERK inhibitor: 0

What do the screens show for `CCN1CCN(C(C)C(=O)NC2CCCCC2)CC1` (stereo not drawn)?
Calpain2 inh: -17; S1P4 antagonist: -1; S1P4 agonist: 1; S1P3 antagonist: -1; PERK inhibitor: 2

How did O=C(CNC(=O)c1ccc(S(=O)(=O)N2CCCC2)cc1)N/N=C/c1c(Cl)cccc1Cl do in these assays?
Calpain2 inh: -23; S1P4 antagonist: -19; S1P4 agonist: 1; S1P3 antagonist: -3; PERK inhibitor: -1

What do the screens show for `COc1cccc(-n2c(SCC(=O)N3CCOCC3)nnc2-c2c[nH]c3ccccc23)c1`?
Calpain2 inh: 8; S1P4 antagonist: -6; S1P4 agonist: 1; S1P3 antagonist: 53*; PERK inhibitor: 2

What do the screens show for `NNC(=O)c1ccc(Cn2cc(Cl)cn2)cc1`?
Calpain2 inh: -3; S1P4 antagonist: -11; S1P4 agonist: 0; S1P3 antagonist: -10; PERK inhibitor: 0

What do the screens show for `Cn1ccc2c([N+](=O)[O-])cccc2c1=O`?
Calpain2 inh: -8; S1P4 antagonist: -10; S1P4 agonist: 1; S1P3 antagonist: -1; PERK inhibitor: 0

Results for COc1ccc(CCNC(=O)COC(=O)C23CC4CC(CC(Br)(C4)C2)C3)cc1 ?
Calpain2 inh: 21; S1P4 antagonist: -24; S1P4 agonist: 2; S1P3 antagonist: -14; PERK inhibitor: 0

What do the screens show for `COc1ccc(NC(=O)Nc2ccc(C)cc2OC(F)F)cc1OC`?
Calpain2 inh: 53*; S1P4 antagonist: -25; S1P4 agonist: 1; S1P3 antagonist: 10; PERK inhibitor: -1

Results for CCOc1ccc(NC(=O)N[C@@H](Cc2ccccc2)C(=O)O)cc1 ?
Calpain2 inh: -2; S1P4 antagonist: 7; S1P4 agonist: 2; S1P3 antagonist: -12; PERK inhibitor: 2

How did CCCCN(Cc1cc2cccc(C)c2[nH]c1=O)S(C)(=O)=O do in these assays?
Calpain2 inh: -20; S1P4 antagonist: 2; S1P4 agonist: -1; S1P3 antagonist: -10; PERK inhibitor: -2

What do the screens show for `O=C(NCc1ccc(F)cc1)c1cc2n(n1)C(C(F)(F)F)CC(C1CC1)N2` (stereo not drawn)?
Calpain2 inh: 66*; S1P4 antagonist: -19; S1P4 agonist: 3; S1P3 antagonist: -9; PERK inhibitor: 0

How did COC(=O)NC(C)N1C(=O)C2C3C=CC(C3)C2C1=O (stereo not drawn) do in these assays?
Calpain2 inh: 26; S1P4 antagonist: -1; S1P4 agonist: 0; S1P3 antagonist: 1; PERK inhibitor: 1

Results for COc1cc(/C=C/C(=O)O)cc(S(=O)(=O)N2CCc3ccccc3C2)c1OC ?
Calpain2 inh: -13; S1P4 antagonist: 9; S1P4 agonist: 2; S1P3 antagonist: -1; PERK inhibitor: 0

Results for CCc1cccc(NC(=O)c2ccc3c(=O)n4c(nc3c2)CCCCC4)c1 ?
Calpain2 inh: 35; S1P4 antagonist: 1; S1P4 agonist: 1; S1P3 antagonist: 5; PERK inhibitor: -2

Results for Cc1noc(C)c1COc1ccc(C(=O)OCc2nnc(-c3ccc(Cl)cc3)o2)cc1 ?
Calpain2 inh: 51*; S1P4 antagonist: 1; S1P4 agonist: 0; S1P3 antagonist: 18; PERK inhibitor: 2

What do the screens show for `Cc1nn(C)cc1CN1CCCC(C(=O)c2ccc(-c3ccccc3)c(F)c2)C1` (stereo not drawn)?
Calpain2 inh: 9; S1P4 antagonist: -8; S1P4 agonist: 1; S1P3 antagonist: 12; PERK inhibitor: 0

Results for COc1ccccc1-n1c([S-])c(C(=O)Nc2ccccc2C(F)(F)F)[n+]2ccc(C(=O)NCCO)cc12 ?
Calpain2 inh: 69*; S1P4 antagonist: -6; S1P4 agonist: -1; S1P3 antagonist: -3; PERK inhibitor: 0

What do the screens show for `S=C(c1ccc(N2CCCC2)cc1)N1CCCCC1`?
Calpain2 inh: 64*; S1P4 antagonist: 8; S1P4 agonist: -1; S1P3 antagonist: -40; PERK inhibitor: 0

What do the screens show for `Cn1cc(/C=N/n2cnc3scc(-c4ccc(Cl)cc4)c3c2=O)c2ccccc21`?
Calpain2 inh: -73; S1P4 antagonist: -1; S1P4 agonist: 1; S1P3 antagonist: 56*; PERK inhibitor: 1

Results for Cc1onc(-c2ccccc2Cl)c1C(=O)NCc1nc(-c2ccc(C(F)(F)F)cc2)no1 ?
Calpain2 inh: -2; S1P4 antagonist: -11; S1P4 agonist: -2; S1P3 antagonist: 11; PERK inhibitor: 1

What do the screens show for `CCc1ccc2nc(NC(=O)Cn3cnc4ccccc4c3=O)sc2c1`?
Calpain2 inh: 72*; S1P4 antagonist: 1; S1P4 agonist: 1; S1P3 antagonist: -4; PERK inhibitor: 0
